Measured values taken from PubChem BioAssay (NCI).
About 83,000 compounds went through this panel and 20% of them were active in at least one assay; those are over-represented in the sample as a whole.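 Interpretation: 100, growth as untreated; towards 0, rising growth inhibition; 0, no net growth; 0 to -100, cell death. Compounds scoring below 10 were considered active.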 A number with no mark means an inactive call. Calls of active or inactive are those of the source.

Tests used:
Test in all cases: NCI-60 one-dose screen, 48 h (100 = growth as untreated, 0 = no growth, -100 = all killed)
Conditions in all cases: 10 µM unless noted
[1] = tested on: SK-MEL-2 melanoma
[2] = tested on: EKVX NSCLC
[3] = tested on: SN12C renal
[4] = tested on: UO-31 renal
[5] = tested on: TK-10 renal
[6] = tested on: ACHN renal
[7] = tested on: CAKI-1 renal
[8] = tested on: A498 renal
[9] = tested on: CCRF-CEM leukemia
[10] = tested on: MOLT-4 leukemia

SMILES | growth [1] | growth [2] | growth [3] | growth [4] | growth [5] | growth [6] | growth [7] | growth [8] | growth [9] | growth [10]
CN(C)CCCN1c2ccccc2CCc2ccccc21 | 105% | 107% | 80.1% | 83.2% | 93.3% | 91.4% | 84.6% | 124% | 97.6% | 83.7%
Nc1c(Br)cc2c(c1Br)Cc1cc(Cl)ccc1-2 | 114% | 69.1% | 89.8% | 77.6% | 130% | 81.3% | 74.6% | 121% | 94.2% | 97.4%
Cc1cc(O)ccc1Sc1ccccc1[N+](=O)[O-] | 99.4% | 74.8% | 92.3% | 52.7% | 90.6% | 87.4% | 89.8% | 87.6% | 93.5% | 115%
COc1ccc2nc3ccccc3c(NCc3ccc(C)cc3)c2c1 | 70% | 35.2% | 23.6% | 13.4% | 47% | 16.3% | 26.2% | -1.58% (active) | 7.09% (active) | 0.305% (active)
CN1C(=O)N(C)C2C1NN=c1s/c(=C\c3ccc(Br)cc3)c(=O)n12 (stereo not given) | 52.7% | 50% | 50.2% | 53.4% | 60.4% | 43.2% | 38.6% | 20.2% | 10.3% | 40.3%
Cc1c(C(N)=O)sc2ncn(CC(=O)NN=C3CCCCC3)c(=O)c12 | 5.33% (active) | 96.6% | 96.3% | 124% | 106% | 109% | 132% | 111% | 113% | 109%
CC(C)OC1OC(OC(C)C)C(OC(C)C)OC1OC(C)C (stereo not given) | 95.1% | 103% | 94.6% | 92.5% | 102% | 95.1% | 93.9% | 101% | 93.4% | 80.2%
CC1=C(/C=C/C(C)=C/C=C(C(=O)O)\C(C)=C\C(=O)O)C(C)(C)CCC1 | 94.7% | 124% | 92% | 92.7% | 98% | 99.9% | 117% | 91.2% | 93.3% | 86.3%
O=C(/C=C/c1ccccc1Br)c1cccc(OCCCCOc2cccc(C(=O)/C=C/c3ccccc3Br)c2)c1 | 104% | 102% | 96.6% | 81.3% | 117% | 98.6% | 91.9% | 108% | 88.5% | 91.6%
c1ccc2oc(-c3cnc4nonc4n3)cc2c1 | 95% | 71.2% | 93% | 63.1% | 132% | 82.3% | 86.8% | 103% | 95.8% | 97.2%
CN1C2CCC1/C(=C\c1ccc(F)cc1)C(=O)/C2=C/c1ccc(F)cc1 | 50% | 60.4% | 37.8% | 49.7% | 73.1% | 55.5% | 54.8% | 73.3% | 16.5% | 9.91% (active)
O=C(c1ccccc1)c1cccc(C(Br)Br)c1 | 74.5% | 107% | 89.7% | 74.1% | 78.9% | 91% | 78.2% | 77.2% | 103% | 81.5%
CC(C)[C@@]12C[C@@H](OC(=O)C3CO3)[C@@](C)(O1)[C@@H]1CC[C@@H](C)[C@H]1[C@@H]2OC(=O)/C=C/c1ccccc1 (stereo not given in full) | 87.9% | 82.3% | 58.6% | -3.56% (active) | 119% | 5.97% (active) | 51.7% | -31.7% (active) | 88.5% | 79.9%
O=c1c2cc(Br)cc(Br)c2nc(-c2ccc(Cl)cc2)n1/N=C\c1ccccc1F | 78.4% | 63.7% | 58.2% | 21.6% | 33.1% | 26.4% | 27% | 85.6% | 71.7% | 74%
COc1ccc(/C(C)=N/NC(=O)CSc2nc3ccccc3c(=O)n2CCc2ccc(S(N)(=O)=O)cc2)cc1 | 6.04% (active) | 87.3% | 27.7% | 32.4% | -39.8% (active) | 34.7% | 28.9% | 5.05% (active) | 33.9% | 43%
COc1ccc2nc3cc(Cl)ccc3c(NC(=O)CSc3ccc(Cl)cc3)c2c1 | -88.5% (active) | -62.4% (active) | -75.3% (active) | -96.1% (active) | -96.1% (active) | -94.6% (active) | -90.8% (active) | -99% (active) | 1.21% (active) | -52% (active)
COc1cc2ncnc(Nc3ccc(S(=O)(=O)Nc4nccs4)cc3)c2cc1OCCCN1CCOCC1 | 99.2% | 111% | 98% | 83.6% | 103% | 103% | 91.7% | 115% | 105% | 105%
CCCCCCCCCCCCNC(=O)N[C@H](C(=O)N[C@H]1/C=C/OCCNC(=O)/C=C/[C@H](C(C)C)NC1=O)C(C)C | 66.8% | 86.5% | 93.6% | 93.5% | 97.1% | 115% | 96.1% | 96.1% | 40.6% | 51.3%
CCCCCCCCN(CCCCCCCC)C(=O)CCl | 108% | 108% | 93.8% | 73.3% | 108% | 100% | 44.9% | 99.8% | -33.4% (active) | 90.6%
COc1cc2ncnc(Nc3ccc(S(=O)(=O)Nc4cc(C)on4)cc3)c2cc1OCCCN1CCN(c2ccc([N+](=O)[O-])cc2)CC1 | 109% | 116% | 102% | 79.2% | 103% | 109% | 92.8% | 110% | 99.1% | 111%
Cc1ccc(C)c2c1SC1=NNC(Oc3ccc(Cl)cc3)=C(C#N)C(=N)N12 | 132% | 100% | 117% | 85.3% | 125% | 90.6% | 87.4% | 87.1% | 96.8% | 85.2%
O=C(O/C(=C/c1ccccc1)C(F)(F)F)c1ccccc1 | 103% | 103% | 99.3% | 102% | 103% | 110% | 99% | 88.7% | 106% | 7.51% (active)
Cc1ccccc1Nc1n[nH]c(Cc2ccccc2)n1 | 83.8% | 103% | 104% | 86% | 90% | 106% | 101% | 102% | 97.8% | 70.2%
COc1ccc(-c2nc(SCCC(C)C)nc(Nc3ccc(C(=O)O)cc3)c2C#N)cc1 | 70% | 87.7% | 90.6% | 67% | 86.7% | 83.9% | 92.1% | 62.5% | 73.5% | 78.7%
CCCCCN(CCCCC)C(=O)C(CCC(=O)O)NC(=O)c1ccc(Cl)c(Cl)c1 (stereo not given) | 105% | 109% | 100% | 80.4% | 124% | 100% | 91.3% | 83.8% | 114% | 102%
CS(=O)(=O)c1ccc(C(=O)N/N=C/c2cccc3ccccc23)cc1 | 47.7% | 87.4% | 87.4% | 78.5% | 85.1% | 98.5% | 67.2% | 69.1% | 77.6% | 46.8%
CC1(C)CN(CCNc2nccc(-c3c(-c4cccc(O)c4)nc4sccn34)n2)S(=O)(=O)N1 | 24.1% | 108% | 57.6% | 60.5% | 119% | 39.4% | 32.5% | 81.7% | 49.6% | 71.8%
